The text below walks through data of ChEMBL document CHEMBL1157539, “Thousands of chemical starting points for antimalarial lead identification” (Nature, 2010).

For orientation: Inhibition means how much of the control response was suppressed. High values mean a strong effect, low ones a weak effect.

The assay deals with HepG2. In words: GSK_TCMDC: Percent inhibition of human HepG2 cell line. Test compounds present at 10uM. Type of assay: functional.
Regarding `O=C(NC1CCN(Cc2ccccc2)CC1)c1ccc(-c2nc3cc(Cl)c(F)cc3[nH]2)s1`, the Inhibition was determined as 28%.
The figure for `COc1cc2nc(N3CCC(CNC(=O)c4ccc(-c5ccc(C#N)cc5C)cc4)CC3)nc(N)c2cc1OC` is 28%; for `CC(C)N1CCN(C(CN2CCN(CCCOc3cccc(-c4ccccc4)c3)CC2)c2ccc(F)cc2)CC1.Cl` (centres undefined) it is 100%.
Then `O=C(Nc1ccc(F)c(C(F)(F)F)c1)NC1CCN(CCCCCNC(=O)C2CC2c2ccc(Cl)c(Cl)c2)CC1` (centres undefined), with 96%; and `CS(=O)(=O)c1cc2c(Nc3ccc(N4CCOCC4)cc3)c(C(N)=O)cnc2cc1Br.Cl`, with 0%.
Then `Cn1c(=O)c2nc(-c3ccc(Cl)cc3)nnc2n(CCCC#N)c1=O`, with 6%.
Regarding `Cl.N=C(N)NN=Cc1cc([N+](=O)[O-])ccc1Sc1ccccc1CO`, the Inhibition was 25%.
Consider `O=C(Nc1ccc(F)c(F)c1)c1ccc(CN2CCCN(Cc3cccc(F)c3)CC2)cc1.O=C(O)C(F)(F)F`, for which the Inhibition was determined as 51%.
The figure for `CN1CCN(S(=O)(=O)c2ccc3nccc(Nc4ccc(Oc5ccccc5)cc4)c3c2)CC1.Cl` is 0%; for `COc1ccc2ncc(F)c(CCN3CCC(NCc4cc(Br)c5c(c4)OCCO5)CC3)c2n1.Cl` it is 26%.
Then `Cc1ccc(Cc2c(C)nc3nc(N)nc(N)c3c2C)cc1.Cl`, with 60%; and `Cl.N=C(N)c1ccc(OCc2cccc(COc3ccc(C(=N)N)cc3I)c2)c(I)c1`, with 7%; and `CN(C)CCNCc1cccc(-c2ccc3c(Nc4ccc(Oc5ccccn5)cc4)ccnc3c2)c1`, with 27%.
Then `CCN(CCCN1CCCCC1)c1cc(C)nc(Nc2ccc(C)c(Cl)c2)n1.O=C(O)C(F)(F)F`, with 32%; and `COc1ccc(CNC2Cc3ccccc3C2)cc1-c1ccc(S(=O)(=O)NCCN2CCCC2)s1.O=C(O)C(F)(F)F`, with 89%.
For `Nc1nccc2ccc(-c3ccnc(NCc4cccnc4)n3)cc12`, the Inhibition was determined as 11%.
The figure for `COCCOc1cc(C)c(C2CCN(CCCCNC(=O)c3ccc(NC(=O)c4ccc(Cl)cc4)cc3)CC2)cc1C` is 15%.
The figure for `CN(C)CCN(Cc1ccccc1)c1ccc([N+](=O)[O-])cc1C(F)(F)F.O=C(O)C(F)(F)F` is 40%; for `O=C(Nc1cccc(OC2CCN(Cc3ccccc3)CC2)c1)Nc1cccc([N+](=O)[O-])c1.O=C(O)C(F)(F)F` it is 10%.
The compound `COc1ccccc1-n1c(SCC(=O)Nc2ccccc2F)nc2cccnc21` had an Inhibition of 0%.
The figure for `COc1ccc(-c2ccc(NC(=O)c3cccc(Cl)c3)cc2)cc1CN1CCN(C)CC1.O=C(O)C(F)(F)F` is 42%; for `FC(F)(F)Oc1ccc(Nc2cc(-c3ccncc3)nc(-c3cccnc3)n2)cc1` it is 24%.
Then `COc1c(Br)cc(Br)cc1C(C)=O`, with 3%.
For the compound `COc1ccc(Nc2nccc(N3CCC(NS(=O)(=O)c4ccc(NC(C)=O)cc4)C3)n2)cc1` (centres undefined), the Inhibition is recorded as 3%.
In turn, `COc1ccc2[nH]ccc(=NN=Cc3cccc(Cl)c3)c2c1` showed an Inhibition of 1%.
Then `CN1C(C)(C)CC(NC(=O)c2ccc(-c3cc4cc(Cl)c(Cl)cc4[nH]3)o2)CC1(C)C`, with 21%; and `COc1cccc(-c2ccc(O)c(CNCCc3cccc(F)c3)c2)n1`, with 0%.
The figure for `CCc1ccc(-c2nc3cc(NC(=O)c4ccc([N+](=O)[O-])o4)ccc3o2)cc1` is 4%; for `O=C(Nc1cccc(-c2cccc(-c3nc4cc(F)ccc4[nH]3)c2)c1)Nc1ccc2c(c1)OCO2` it is 30%.
The figure for `Cc1ccccc1CNC(=O)Nc1cccc(-c2csc(NC(=N)N)n2)c1` is 2%; for `CC(C)[C@H](NC(=O)c1ccc(O)c(-c2ccc(Cl)c(Cl)c2)c1)C(=O)NCCN(C)C` it is 0%; for `O=S(=O)(Nc1cccc(CCN2CCCCC2CCN2CCCC2)c1)c1cccc2ccccc12` (centres undefined) it is 23%.
For `O=C(Nc1cccc(F)c1)N[C@H]1CCN(CCCCCNC(=O)C2CC2c2ccc(Cl)c(Cl)c2)C1` (some centres undefined), the Inhibition came to 41%.
The figure for `COc1ccc(NC(=O)CCNc2cc(C)nc(NCCc3ccccc3)n2)cc1.O=C(O)C(F)(F)F` is 3%; for `CN(C)Cc1ccc(-c2cc3ncnc(Nc4ccc(OCc5cccc(F)c5)c(Cl)c4)c3s2)[nH]1` it is 53%; for `CCOc1ccc(-c2nc(NC(=O)CS(=O)(=O)c3ccccc3)sc2C)cc1` it is 6%.
Then `Cn1cncc1CCCN(Cc1ccc(-c2ccc(C(F)(F)F)cc2)cc1)C(=O)Cn1c(CCc2cccc(F)c2F)cc(=O)c2cccnc21`, with 17%.
Then `N#Cc1ccc(N2CCN(Cc3cccc(-c4ccc(-c5nc6cc(C(F)(F)F)ccc6[nH]5)s4)c3)CC2)nc1.O=C(O)C(F)(F)F`, with 31%.
`Clc1ncnc2scc(-c3ccc(Br)cc3)c12`: the Inhibition came to 0%.
